Shown are actives, neighbours in structure and some others; about 2.6% of the full set was active somewhere.
Cruzain Triton: inhibitors of Trypanosoma cruzi cruzain with detergent; purified cruzain, Z-FR-AMC fluorescence, 0.01% Triton; P25779; Potency, µM, for inactives: max response, negative = inhibition, usual class: inhibitors; hit rate 0.43% among 200,000; AID 1478;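 also: plate controls were neutral wells for no effect and buffer without enzyme for full effect; nearly all actives have a fitted effect of over 40% in size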
Target sequence (P25779 123-467 limits assumed): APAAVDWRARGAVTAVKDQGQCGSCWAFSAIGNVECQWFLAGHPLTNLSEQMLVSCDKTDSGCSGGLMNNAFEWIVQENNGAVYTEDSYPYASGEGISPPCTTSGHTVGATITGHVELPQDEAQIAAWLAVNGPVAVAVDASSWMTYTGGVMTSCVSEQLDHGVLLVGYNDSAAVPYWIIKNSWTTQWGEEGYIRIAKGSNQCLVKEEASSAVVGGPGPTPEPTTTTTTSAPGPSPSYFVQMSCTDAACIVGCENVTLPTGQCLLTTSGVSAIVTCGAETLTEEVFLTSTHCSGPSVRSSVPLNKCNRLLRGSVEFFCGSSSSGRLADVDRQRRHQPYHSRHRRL
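Detergent-containing run (0.01% Triton X-100) in acetate buffer pH 5.5 with 5 mM DTT: enzyme at 1.5 nM final, 15 min compound preincubation at room temperature, then 2 uM Z-FR-AMC substrate. Activity taken as 60 s fluorescence increase at 360/450 nm.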
Cruzain inh noDet: inhibitors of Trypanosoma cruzi cruzain without detergent; hit rate 2.3% among 200,000; purified cruzain, Z-FR-AMC fluorescence, no detergent; Potency, µM, for the others: max response, negative = inhibition, most hits filed as inhibitors; P25779;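 also: plate controls were enzyme without inhibitor for no effect and buffer without enzyme for full effect; nearly all actives have a fitted effect of over 40% in size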
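Detergent-free condition (0.00005% Triton X-100) in acetate buffer pH 5.5 with DTT. 1.5 nM enzyme and compound were pre-mixed 15 min, then 2 uM Z-FR-AMC substrate added; reaction progress from fluorescence change between first and third reads (60 s).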
* marks the source's active call; other numbers are inactive results; ? = inconclusive. Calls follow the shape of the dose curve; as a rule, active = well fitted curve in the direction sought with a large enough effect; inconclusive = small, poorly fitted or top-dose-only effect, or another doubt; inactive = no such curve, though single readings can be large; an effect the other way counts as inactive or inconclusive. Potency is read from the fitted curve at half-maximal effect.

SMILES	Cruzain Triton	Cruzain inh noDet
Cc1cccc(C)c1-n1ncc(C(=O)N2CCN(c3ccccc3)CC2)c1C1CCN(C(=O)OC(C)(C)C)CC1	-3.6%	-9.9%
CCOC(=O)c1noc2ncnc(N(CCC(=O)OC)c3ccccc3)c12	3.7%	6.6%
COc1ccc(CNC(=O)CSc2nc(-c3ccccc3)cc(-c3cccs3)c2C#N)cc1	3.6%	10µM*
CC[C@@H]1C(c2ccccc2)=NN(c2ccc(Br)cc2)[C@H]1C(=O)N1CCOC1=O	-0.6%	25.1µM*
C=C(Cl)CSC(=S)N(CC)CC	-1.9%	-4.1%
CCc1ccc(-n2nc3ccc(NC(=O)c4ccc5c(c4)OCO5)cc3n2)cc1	-1.1%	10µM*
Cc1nc2ccc(NC(=O)N3CCCCC3)cc2nc1C	-4.3%	-13.5%
Cc1nn(C)c(Cl)c1S(=O)(=O)N[C@@H](c1ccccc1)[C@]1(C)C[C@H]1[C@@H](C)C(=O)Nc1ccc2ccccc2c1	-4.3%	15.8%
COc1cc(/C=N/NC(=S)N/N=C/c2cc(OC)c(OC)c(OC)c2)cc(OC)c1OC	14.1µM*	?
C[C@H](N)c1nnc(SCC(=O)N(C)C)o1	1.0%	2.2%
Cc1c(/C=N/NC(=O)c2ccc(O)cc2)c2ccccn2c1C(=O)c1ccc(F)cc1	-3.0%	?
CCCCC(=O)N(Cc1ccc(-c2ccccc2-c2nn[nH]n2)cc1)C(C(=O)O)C(C)C (configuration not stated)	-0.7%	-5.7%
C#CCn1c(=NC(=O)c2ccc(Br)s2)sc2cc(NC(C)=O)ccc21	-11.8%	-18.1%
CCOc1ccc(CNC(=O)C2Cc3ccccc3N2C(=O)CC)cc1OC (configuration not stated)	1.8%	8.4%
COc1ccc(OC)c2sc(NC(=O)c3ccc(Cl)s3)nc12	4.7%	-6.6%
Cc1ccc(-c2csc(NC(=O)C3CCN(S(=O)(=O)c4cccs4)CC3)n2)cc1	-4.4%	?
COc1ccc(CNc2nc(-c3ccoc3)nc3ccccc23)c(OC)c1	-7.8%	15.8µM*
CCCS(=O)(=O)c1nc(S(=O)(=O)c2ccc(C)cc2)c(NCc2ccco2)s1	-4.5%	0.1%
O=C(CSc1nc2ccccc2[nH]1)Nc1ccc(F)c(F)c1	-28.7%	25.1µM*
CCOC(=O)c1cccc(NC(=O)/C=C/c2ccc3c(c2)OCO3)c1	-8.0%	-10.7%
Cc1cc(C)c(Cn2c(=O)n(CCC(=O)NCCc3ccccc3)c(=O)c3ccccc32)c(C)c1	0.2%	-6.5%
Cn1cnc2c(=O)oc3ccc(S(=O)(=O)N4CCN(c5ccccc5F)CC4)cc3c21	-1.4%	11.1%
CC(C)Cc1ccc(C(C)C(=O)Nc2nccs2)cc1 (configuration not stated)	-4.5%	25.1µM*
COc1c(C2=CC(=O)N(C)C2=O)c2c(n1C)C(=O)c1ccccc1C2=O	6.7%	-14.3%
C=C1C(=O)OC2C[C@@]3(C)CCCC(=C)[C@@H]3CC12 (some centres not stated)	-1.6%	2.2%
SMILES	Cruzain Triton	Cruzain inh noDet
C=CCOC(=O)C1=C(C)NC(SCC(=O)Nc2ccc(C)c(Cl)c2)=C(C#N)C1c1ccco1 (configuration not stated)	-6.7%	10µM*
CN1C(=O)/C(=C2\SC(=S)N(CC3CCCO3)C2=O)c2ccccc21 (configuration not stated)	0.3%	0.4%
COn1c2c(c3c4nonc4ccc31)CCCC2	-9.2%	-3.2%
COc1ccc2c(c1[N+](=O)[O-])CCC/C2=N/OC(=O)c1cccc2ccccc12	-2.2%	20µM*
Cc1ccc2cc(/C=N/NC(=O)[C@H](C)NC(=O)OC(C)(C)C)c(Cl)nc2c1	-1.2%	2.5%
COC(=O)c1c(NC(=O)CSc2nnnn2-c2ccccc2)sc2c1CCC(C(C)(C)C)C2 (configuration not stated)	-2.0%	6.31µM*
COc1ccc(-c2cc(=O)oc3cc4occ(C)c4cc23)cc1	-1.9%	-16.9%
CCOc1ccccc1C(=O)NCc1ccc2c(c1)OCO2	2.0%	-8.4%
CC(=O)N/N=C/c1cc(C)n(-c2ccc(Br)cc2)c1C	-3.6%	-0.4%
CNC(=O)NC1CCCc2ccccc21 (configuration not stated)	1.5%	-7.4%
Cc1ccc(C)c(CN2C(=O)c3ccccc3S(=O)(=O)c3ccc(C(=O)N4CCc5ccccc54)cc32)c1	-0.5%	31.6µM*
O=C(/C=C/c1ccccc1)NC(NC(=S)Nc1ccc(Cl)cc1)C(Cl)(Cl)Cl (configuration not stated)	-0.7%	?
N#Cc1c(Nc2ccccc2)sc(C(=O)c2ccccc2)c1N	-10.8%	-6.7%
CC(/C=C1\SC(=S)N(NC(=O)c2ccc(C)cc2)C1=O)=C\c1ccccc1	-6.0%	31.6µM*
O=C(Nc1ccc2c(c1)CCC2)c1ccc(F)cc1	-3.4%	1.7%
CC(C)Nc1ccc(Nc2ccccc2)cc1	-2.9%	31.6µM*
COc1ccccc1C(=O)Nc1cc(-c2ccc(C)cc2)no1	-11.4%	3.8%
COc1ccc(OC)c(N2Cc3cc(C)c(C)cc3C2)c1	0.7%	15.8µM*
O=C(Nc1ccc2oc(-c3ccc4ccccc4c3)nc2c1)c1cc(Br)ccc1Cl	-0.1%	-0.5%
Cc1cccc(C)c1NC(=O)CSc1nc(C)c(CC(=O)c2ccc(Br)cc2)c(C)c1C#N	1.7%	31.6µM*
COc1ccc(S(=O)(=O)N2CCCCC2)cc1	-2.0%	4.8%
O=C(c1cccc(F)c1)N1CCC2(CC1)CCN(c1ncccn1)CC2	-1.2%	14.0%
CCc1ccccc1NC(=O)c1ccc2c(c1)N(Cc1cc(C)ccc1C)C(=O)c1ccccc1S2(=O)=O	0.2%	15.8µM*
c1ccc(CNc2nc(-c3ccoc3)nc3ccccc23)cc1	-3.5%	25.1µM*
Cc1ccc(-n2nnnc2SCC(=O)Nc2nc(-c3ccc(F)cc3)cs2)cc1C	3.5%	?
SMILES	Cruzain Triton	Cruzain inh noDet
CC(C)C(NS(=O)(=O)c1ccc2c(c1)oc(=O)n2C)C(=O)NCCc1ccccc1 (configuration not stated)	1.2%	-13.1%
CC1CCc2c(sc(NC(=O)COC(=O)c3ccccc3NCc3ccco3)c2C#N)C1 (configuration not stated)	5.5%	15.8µM*
COc1ccc2[nH]cc(CCNc3ncnc4ccc(-c5ccccc5OC)cc34)c2c1	-5.4%	?
CS(=O)(=O)C1=NSC2=NC(=O)/C(=C\c3ccc(-c4ccccc4)o3)C(=N)N21	-15.8%	23.9%
Cc1cc(O)c(NC(=S)NC(=O)c2ccc(-c3ccc(Cl)cc3)o2)cc1C	4.5%	15.8µM*
Cc1ccc(CCNC(=O)c2cc(C)nc3c2c(C)nn3-c2ccc(C)cc2)cc1	-1.6%	-0.6%
CN(C)c1ccc(-c2nc(NCCc3cnc[nH]3)c3ccccc3n2)cc1	-8.4%	-7.8%
Fc1ccc(CSc2ccc3nnc(-c4cccs4)n3n2)cc1	-2.0%	?
CN1C(=O)/C(=C\c2cc(N=Nc3ccccc3)ccc2O)SC1=S	-2.1%	25.1µM*
Cc1nn2c(C(F)(F)F)cc(-c3ccc(OC(C)C)cc3)nc2c1C#N	-0.5%	3.2%
CCOC(=O)Cc1ccc(NC(=O)N2CC(CC)Oc3ccccc32)cc1 (configuration not stated)	-1.9%	24.4%

Screening data from PubChem BioAssay.
